About 2,000 (36%) of roughly 5,500 compounds were called active. Not shown: some 18% with an inconclusive outcome. Cut-off read from the data, not from the text of the source: active = normalized growth mostly below about 0.91 (no sharp cut-off); inconclusive = no clear call, values can overlap the other calls; inactive = mostly above about 0.92. The list shows a part of the results.
Experiment: chemical genetic growth profiling, strain panel (AID 1159580);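 note: tested at 20 µM; growth read once vehicle control cultures reached saturation at 30 °C; 1 = growth at the plate median or of vehicle wells; lower values mean less growth of the strain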
Conditions: growth OD
[1] = S. cerevisiae deletion strains, locus YAL013W, strain DEP1, active compounds read low
[2] = S. cerevisiae deletion strains, locus YBR229C, strain ROT2, active compounds read low
[3] = S. cerevisiae deletion strains, locus YCL061C, strain MRC1, active compounds read low
[4] = S. cerevisiae deletion strains, locus YDL101C, strain DUN1, active compounds read low
[5] = S. cerevisiae deletion strains, locus YDR150W, strain NUM1, active compounds read low
[6] = S. cerevisiae deletion strains, locus YEL061C, strain CIN8, active compounds read low
[7] = S. cerevisiae deletion strains, locus YGR078C, strain PAC10, active compounds read low
[8] = S. cerevisiae deletion strains, locus YHR030C, strain SLT2, active compounds read low
[9] = S. cerevisiae deletion strains, locus YHR087W, strain rtc3, active compounds read low
[10] = S. cerevisiae deletion strains, locus YJL187C, strain SWE1, active compounds read low
[11] = S. cerevisiae deletion strains, locus YJR043C, strain POL32, active compounds read low
[12] = S. cerevisiae deletion strains, locus YJR075W, strain HOC1, active compounds read low
[13] = S. cerevisiae deletion strains, locus YLR039C, strain RIC1, active compounds read low
[14] = S. cerevisiae deletion strains, locus YLR058C, strain SHM2 (second series), active compounds read low
[15] = S. cerevisiae deletion strains, locus YLR085C, strain ARP6, active compounds read low
[16] = S. cerevisiae deletion strains, locus YLR262C, strain YPT6, active compounds read low
[17] = S. cerevisiae deletion strains, locus YML094W, strain GIM5, active compounds read low
[18] = S. cerevisiae deletion strains, locus YMR219W, strain ESC1, active compounds read low
[19] = S. cerevisiae deletion strains, locus YMR263W, strain SAP30, active compounds read low
[20] = S. cerevisiae deletion strains, locus YNL153C, strain GIM3, active compounds read low
[21] = S. cerevisiae deletion strains, locus YNL298W, strain CLA4 (second series), active compounds read low
[22] = S. cerevisiae deletion strains, locus YNL322C, strain KRE1, active compounds read low
[23] = S. cerevisiae deletion strains, locus YNR030W, strain Alg12, active compounds read low
[24] = S. cerevisiae deletion strains, locus YOL006C, strain TOP1, active compounds read low
[25] = S. cerevisiae deletion strains, locus YPL055C, strain LGE1, active compounds read low
[26] = S. cerevisiae deletion strains, locus YPL241C, strain CIN2, active compounds read low
[27] = S. cerevisiae deletion strains, locus YPR135W, strain CTF4, active compounds read low
[28] = S. cerevisiae strains, strain wild type, active compounds read low

Measured: normalized growth

N#CCCN(CC1CCCO1)C(=S)Nc1cc(C(F)(F)F)cc(C(F)(F)F)c1 (stereo not given)
inactive: [1] 1.01 | [2] 0.965 | [3] 0.994 | [4] 0.991 | S. cerevisiae deletion strains, locus YDL134C, strain PPH21, active compounds read low 0.95 | [5] 0.953 | [6] 0.982 | [7] 0.985 | [8] 0.882 | [9] 0.979 | [10] 1 | [11] 0.938 | [12] 0.918 | S. cerevisiae deletion strains, locus YKL190W, strain CNB1, active compounds read low 1.02 | [13] 0.86 | [14] 1.01 | [15] 0.85 | [16] 0.908 | [17] 0.888 | [18] 0.996 | [19] 0.978 | [20] 1 | [21] 0.985 | [22] 1 | [24] 0.903 | [25] 0.866 | [27] 0.827 | [28] 1.02
active: [23] 0.829 | [26] 0.797

CN(C)C=Nc1ncccc1OCc1ccc(Cl)c(Cl)c1
inactive: [1] 0.973 | [2] 0.989 | [3] 0.945 | [4] 0.951 | [5] 0.851 | [6] 0.951 | [7] 0.964 | S. cerevisiae deletion strains, locus YGR229C, strain SMI1, active compounds read low 0.967 | [9] 1.04 | [10] 0.959 | [11] 0.951 | [12] 1 | [13] 1.05 | [14] 1 | [16] 1.05 | [17] 0.923 | [18] 0.987 | [19] 0.963 | [20] 0.94 | [22] 0.978 | [23] 0.926 | [25] 0.995 | [26] 0.888 | [27] 0.756
active: [8] 0.47 | [15] 0.722 | [21] 0.788 | [24] 0.563 | [28] 0.878

O=C(NCc1ccc(Cl)c(Cl)c1)c1cccnc1OCC(F)(F)F
inactive: S. cerevisiae deletion strains, locus YAR019C, strain CDC15, active compounds read low 0.956 | S. cerevisiae deletion strains, locus YBL105C, strain PKC1, active compounds read low 0.951 | S. cerevisiae deletion strains, locus YBR135W, strain CKS1, active compounds read low 0.947 | S. cerevisiae deletion strains, locus YBR136W, strain MEC1, active compounds read low 0.97 | S. cerevisiae deletion strains, locus YBR160W, strain CDC28, active compounds read low 0.961 | S. cerevisiae deletion strains, locus YDL017W, strain CDC7, active compounds read low 0.955 | S. cerevisiae deletion strains, locus YDL028C, strain MPS1, active compounds read low 0.97 | [4] 0.958 | S. cerevisiae deletion strains, locus YDL108W, strain KIN28, active compounds read low 0.947 | S. cerevisiae deletion strains, locus YDL132W, strain cdc53, active compounds read low 0.952 | S. cerevisiae deletion strains, locus YDL214C, strain PRR2, active compounds read low 0.971 | S. cerevisiae deletion strains, locus YDR052C, strain DBF4, active compounds read low 0.971 | S. cerevisiae deletion strains, locus YDR054C, strain cdc34, active compounds read low 0.958 | S. cerevisiae deletion strains, locus YDR226W, strain ADK1, active compounds read low 0.967 | S. cerevisiae deletion strains, locus YDR477W, strain SNF1, active compounds read low 0.974 | S. cerevisiae deletion strains, locus YER123W, strain YCK3, active compounds read low 0.949 | S. cerevisiae deletion strains, locus YER133W, strain GLC7, active compounds read low 0.961 | S. cerevisiae deletion strains, locus YFL009W, strain cdc4, active compounds read low 0.966 | S. cerevisiae deletion strains, locus YFL029C, strain CAK1, active compounds read low 0.955 | S. cerevisiae deletion strains, locus YFR003C, strain YPI1, active compounds read low 0.949 | S. cerevisiae deletion strains, locus YFR019W, strain FAB1, active compounds read low 0.97 | S. cerevisiae deletion strains, locus YFR028C, strain CDC14, active compounds read low 0.947 | S. cerevisiae deletion strains, locus YGR040W, strain KSS1, active compounds read low 0.965 | S. cerevisiae deletion strains, locus YGR052W, strain FMP48, active compounds read low 1.02 | S. cerevisiae deletion strains, locus YGR092W, strain DBF2, active compounds read low 0.932 | [8] 1.04 | S. cerevisiae deletion strains, locus YHR079C, strain IRE1, active compounds read low 1.03 | S. cerevisiae deletion strains, locus YHR082C, strain KSP1, active compounds read low 1.06 | S. cerevisiae deletion strains, locus YHR205W, strain SCH9, active compounds read low 0.95 | S. cerevisiae deletion strains, locus YIL147C, strain SLN1, active compounds read low 0.958 | S. cerevisiae deletion strains, locus YJL095W, strain BCK1, active compounds read low 1.02 | S. cerevisiae deletion strains, locus YJL128C, strain PBS2, active compounds read low 0.9 | S. cerevisiae deletion strains, locus YJL157C, strain FAR1, active compounds read low 0.973 | S. cerevisiae deletion strains, locus YJR016C, strain ILV3, active compounds read low 0.965 | S. cerevisiae deletion strains, locus YJR066W, strain TOR1 (second series), active compounds read low 0.972 | S. cerevisiae deletion strains, locus YJR066W, strain TOR1, active compounds read low 1.07 | S. cerevisiae deletion strains, locus YKL048C, strain ELM1, active compounds read low 0.951 | S. cerevisiae deletion strains, locus YKL067W, strain YNK1, active compounds read low 0.955 | S. cerevisiae deletion strains, locus YKL101W, strain HSL1, active compounds read low 0.968 | S. cerevisiae deletion strains, locus YKL193C, strain SDS22, active compounds read low 0.951 | S. cerevisiae deletion strains, locus YKL203C, strain TOR2, active compounds read low 1.04 | S. cerevisiae deletion strains, locus YLR113W, strain HOG1, active compounds read low 0.891 | S. cerevisiae deletion strains, locus YLR133W, strain CKI1, active compounds read low 0.965 | S. cerevisiae deletion strains, locus YLR403W, strain SFP1, active compounds read low 0.978 | S. cerevisiae deletion strains, locus YML070W, strain DAK1, active compounds read low 0.944 | S. cerevisiae deletion strains, locus YMR001C, strain CDC5, active compounds read low 0.937 | S. cerevisiae deletion strains, locus YMR205C, strain PFK2 (second series), active compounds read low 0.958 | S. cerevisiae deletion strains, locus YMR277W, strain FCP1, active compounds read low 0.947 | S. cerevisiae deletion strains, locus YNL006W, strain LST8, active compounds read low 0.968 | S. cerevisiae deletion strains, locus YNL020C, strain ARK1, active compounds read low 0.968 | S. cerevisiae deletion strains, locus YNL161W, strain CBK1, active compounds read low 0.971 | S. cerevisiae deletion strains, locus YNL183C, strain NPR1, active compounds read low 0.99 | S. cerevisiae deletion strains, locus YNL207W, strain RIO2, active compounds read low 0.968 | S. cerevisiae deletion strains, locus YNL222W, strain SSU72, active compounds read low 0.953 | S. cerevisiae deletion strains, locus YNL307C, strain MCK1 (second series), active compounds read low 0.957 | S. cerevisiae deletion strains, locus YOL078W, strain AVO1, active compounds read low 0.963 | S. cerevisiae deletion strains, locus YOL136C, strain PFK27, active compounds read low 0.968 | S. cerevisiae deletion strains, locus YOR061W, strain CKA2, active compounds read low 0.945 | S. cerevisiae deletion strains, locus YOR119C, strain RIO1, active compounds read low 1.01 | S. cerevisiae deletion strains, locus YOR231W, strain MKK1, active compounds read low 1.03 | S. cerevisiae deletion strains, locus YOR329C, strain SCD5, active compounds read low 0.969 | S. cerevisiae deletion strains, locus YPL031C, strain PHO85, active compounds read low 0.97 | S. cerevisiae deletion strains, locus YPL153C, strain RAD53, active compounds read low 0.968 | S. cerevisiae deletion strains, locus YPL204W, strain HRR25, active compounds read low 0.971 | S. cerevisiae deletion strains, locus YPL209C, strain IPL1, active compounds read low 0.968 | S. cerevisiae deletion strains, locus YPL256C, strain CLN2, active compounds read low 0.995 | S. cerevisiae deletion strains, locus YPR025C, strain CCL1, active compounds read low 0.964 | S. cerevisiae deletion strains, locus YPR106W, strain ISR1, active compounds read low 0.961 | S. cerevisiae deletion strains, locus YPR111W, strain DBF20, active compounds read low 0.958 | S. cerevisiae deletion strains, strain NNK1, active compounds read low 0.959 | S. cerevisiae deletion strains, strain TSCII, active compounds read low 0.958

— PubChem BioAssay AID1159580 (chemical genetic matrix, 2015)
